This is one part of a sample in which hits are shown more often than they occur.
Giardia FBPA inh-1: qHTS Assay for Inhibitors of Fructose-1,6-bisphosphate Aldolase from Giardia Lamblia; purified Giardia FBPA; 290,000 tested, 0.71% active; AID 2451, 2010; Potency, µM (doses to about 59.6 µM), without a hit: top-dose activity, negative = inhibition, hits mostly inhibitors; also: potency is read from the fitted curve at half-maximal effect; % is scaled to controls: 0 for no effect and ±100 for the full control effect; nearly all actives have a fitted effect of over 55% in size
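Giardia FBPA (40 nM reagent) was preincubated 10 min at RT with compound (up to 57.5 uM final), then substrate plus GAPDH/TPI/NAD/arsenate coupling system with diaphorase/resazurin was added; resorufin fluorescence (525/598 nm) was read after 20 min.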
Tb PYK inh: qHTS of Trypanosoma Brucei Inhibitors. Potency, µM (top dose mostly 76.8 µM), without a hit: top-dose activity, negative = inhibition, most hits filed as inhibitors. 410,000 tested, 0.12% active. TbPYK enzyme, Kinase-Glo Plus ATP luminescence, 45 min; also: potency is read from the fitted curve at half-maximal effect; % is scaled to controls: 0 for no effect and ±100 for the full control effect; nearly all actives have a fitted effect of over 50% in size
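Quantitative HTS: titrated library compounds versus trypanosomal pyruvate kinase in TEA buffer (pH 7.2) containing KCl, MgCl2, BSA and Tween-20. Reactions were initiated with ADP, 130 uM final. Kinase-Glo Plus luminescence was read after 45 min at RT.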
LmPK inhibitor: qHTS Assay for Inhibitors of Leishmania Mexicana Pyruvate Kinase (LmPK); Q27686; purified LmPK, Kinase-Glo ATP luminescence, 1 h; Potency, µM (top dose mostly 57.5 µM), for inactives: at the highest dose activity change, negative = inhibition, most hits filed as inhibitors; 290,000 tested, 0.37% active; also: potency is read from the fitted curve at half-maximal effect; % is scaled to controls: 0 for no effect and ±100 for the full control effect
Target sequence (Q27686 whole entry, looked up): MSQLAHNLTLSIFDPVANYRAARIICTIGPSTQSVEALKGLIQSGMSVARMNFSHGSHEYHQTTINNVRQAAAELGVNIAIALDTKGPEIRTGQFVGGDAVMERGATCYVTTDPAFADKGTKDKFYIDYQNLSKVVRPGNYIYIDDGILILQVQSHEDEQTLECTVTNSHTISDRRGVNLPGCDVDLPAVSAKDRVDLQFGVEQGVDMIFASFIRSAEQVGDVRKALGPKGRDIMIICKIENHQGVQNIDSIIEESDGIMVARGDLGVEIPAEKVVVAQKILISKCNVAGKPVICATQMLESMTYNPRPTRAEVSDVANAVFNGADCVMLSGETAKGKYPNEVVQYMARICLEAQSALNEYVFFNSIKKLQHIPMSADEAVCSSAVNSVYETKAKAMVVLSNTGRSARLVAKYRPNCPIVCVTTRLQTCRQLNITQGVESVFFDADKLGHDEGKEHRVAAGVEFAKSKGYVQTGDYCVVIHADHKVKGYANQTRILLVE
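Purified LmPK (0.1 nM) with 0.5 mM PEP and 0.1 mM ADP in imidazole buffer pH 7.2 with MgCl2/KCl, 1 h at room temperature. ATP formed was read by luciferase luminescence and normalized to no-enzyme and uninhibited controls.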
Shiga inhibitor: A qHTS for Small Molecule Inhibitors of Shiga Toxin; Vero cells, Shiga toxin protein synthesis inhibition reporter; inhibition, % at 38.7 µM; 290,000 tested, 9.2% active; AID 2315, 2010; in the data active = inhibition mostly above about 28%, no sharp cut-off; inactive = mostly below about 43%; also: 0% is about no effect
RE007 growth inh: qHTS Assay for Inhibitors of the HIV-1 protein Vpr; S. pombe RE007 Vpr strain, BacTiter-Glo ATP luminescence, 24 h; Potency, µM (top dose mostly 92.2 µM), without a hit: at the top dose activity change, negative = less growth, actives largely listed as inhibitors; 360,000 tested, 0.21% active; AID 651644, 2012; active = well fitted falling curve with a large enough effect; inconclusive = small, poorly fitted or top-dose-only effect; inactive = no such curve, though single readings can be large or run the other way; also: potency is read from the fitted curve at half-maximal effect; % is scaled to controls: 0 for no effect and ±100 for the full control effect; nearly all actives have a fitted effect of over 50% in size
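Fission yeast strain RE007, carrying one chromosomally integrated HIV-1 vpr copy, was seeded at OD 0.01 in PMG+AL medium with 23 nL pinned compound. After 24 h at 30 °C and 99% humidity, viability was read by BacTiter-Glo luminescence.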
CHX counter: Cycloheximide Counterscreen for Small Molecule Inhibitors of Shiga Toxin; 300,000 tested, 12% active; max response, %; cell reporter, cycloheximide protein synthesis inhibition counterscreen; AID 2314, 2010; in the data active = max response mostly above about 13%, no sharp cut-off; inactive = mostly below about 14%; also: read at 38.3 µM for the half of the compounds with a filed dose; 0% is about no effect
Giardia growth: qHTS Assay for Inhibitors of Fructose-1,6-bisphosphate Aldolase from Giardia Lamblia: Giardia lamblia growth inhibition | AID 2785, 2010 | shares compounds with Giardia FBPA inh-1 | Potency, µM (series often up to 57.5 µM), for inactives: at the top dose activity change, negative = inhibition, usual class: inhibitors | 1,500 tested, 5% active | Giardia lamblia trophozoite growth inhibition;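 also: potency is read from the fitted curve at half-maximal effect; trophozoites exposed to compound for 48 h at 37 °C; % is scaled to controls: 0 for no effect and ±100 for the full control effect; nearly all actives have a fitted effect of over 70% in size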
Mammalian tox: qHTS Assay for Inhibitors of Fructose-1,6-bisphosphate Aldolase from Giardia Lamblia: Mammalian cellular toxicity | shares compounds with Giardia FBPA inh-1 | mammalian cell viability counter-screen, qHTS | Potency, µM (highest dose often 57.5 µM), inactives show top-dose viability change, negative = toxicity, usual class: inhibitors | 1,500 tested, 4% active | AID 2786, 2010;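 also: Chinese hamster ovary cells used as mammalian cytotoxicity surrogate; viability measured as cellular ATP by luminescence; potency is read from the fitted curve at half-maximal effect; compound exposure lasted 48 h before reading; % is scaled to controls: 0 for no effect and ±100 for the full control effect; nearly all actives have a fitted effect of over 60% in size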
Giardia FBPA inh-2: qHTS Assay for Inhibitors of Fructose-1,6-bisphosphate Aldolase from Giardia Lamblia: Primary screen confirmation | purified Giardia aldolase enzyme activity, qHTS | Potency, µM (highest dose often 57.5 µM), for inactives: at the top dose activity change, negative = inhibition, most hits filed as inhibitors | 1,500 tested, 5% active | shares compounds with Giardia FBPA inh-1; also: potency is read from the fitted curve at half-maximal effect; % is scaled to controls: 0 for no effect and ±100 for the full control effect; nearly all actives have a fitted effect of over 45% in size
Rabbit FBPA inh: qHTS Assay for Inhibitors of Fructose-1,6-bisphosphate Aldolase from Giardia Lamblia: Rabbit FBPA Selectivity. shares compounds with Giardia FBPA inh-1. Rabbit muscle FBPA enzyme inhibition, selectivity counter-screen. Potency, µM (titrated, usually from 57.5 µM), inactives show at the top dose activity, negative = inhibition, hits mostly inhibitors. 1,500 tested, 4% active. AID 2794, 2010; also: potency is read from the fitted curve at half-maximal effect; % is scaled to controls: 0 for no effect and ±100 for the full control effect; nearly all actives have a fitted effect of over 60% in size
Target sequence (P00883 whole entry, looked up): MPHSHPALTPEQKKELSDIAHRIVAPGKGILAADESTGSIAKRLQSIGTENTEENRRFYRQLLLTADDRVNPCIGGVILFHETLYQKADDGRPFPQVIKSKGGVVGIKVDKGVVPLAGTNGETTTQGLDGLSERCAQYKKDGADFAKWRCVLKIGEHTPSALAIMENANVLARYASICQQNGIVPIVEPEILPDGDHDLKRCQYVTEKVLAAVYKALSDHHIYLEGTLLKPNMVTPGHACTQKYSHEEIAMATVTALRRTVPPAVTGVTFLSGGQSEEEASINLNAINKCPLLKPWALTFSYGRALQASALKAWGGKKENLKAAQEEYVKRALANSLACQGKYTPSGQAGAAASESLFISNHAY
GAPDH coupling: qHTS Assay for Inhibitors of Fructose-1,6-bisphosphate Aldolase from Giardia Lamblia: Coupling assay counterscreen confirmation; shares compounds with Giardia FBPA inh-1; GAPDH coupling enzyme counterscreen, biochemical, qHTS; Potency, µM (doses to about 57.5 µM), for the others: at the highest dose activity change, negative = inhibition, usual class: inhibitors; 1,500 tested, 6% active; AID 2795, 2010; also: potency is read from the fitted curve at half-maximal effect; % is scaled to controls: 0 for no effect and ±100 for the full control effect; nearly all actives have a fitted effect of over 55% in size
* = called active by the depositor; ? = inconclusive; . = no result given; [ ] = dose if it differs, or a comment. Unless noted, calls follow the shape of the dose curve; as a rule, active = well fitted curve in the direction sought with a large enough effect; inconclusive = small, poorly fitted or top-dose-only effect, or another doubt; inactive = no such curve, though single readings can be large; an effect the other way counts as inactive or inconclusive.

SMILES	Giardia FBPA inh-1	Tb PYK inh	LmPK inhibitor	Shiga inhibitor	RE007 growth inh	CHX counter	Giardia growth	Mammalian tox	Giardia FBPA inh-2	Rabbit FBPA inh	GAPDH coupling
CC(C)(C)c1ccc(/C=N/Nc2nncn2N)cc1	16µM*	-7%	-13%	13	-23%	17*	-8%[10.4 µM]	-3%	14µM*	?	?
CCOc1ccc(CCNC(=O)c2ccc3c(c2)nc2n3CCOC2)cc1OCC	.	-2%	.	.	.	.	.	.	.	.	.
C/C(CC1CC(C)(C)OC1=O)=N\NC(N)=S (stereo not given)	20µM*	-2%	1%	29	24%	2	-29%	-12%	5%	5%	3%
C[C@H](N)C(=O)N1CCC(C(=O)N[C@@H](Cc2ccccc2)C(=O)Nc2ccc(F)cc2)CC1	16µM*	-10%	-6%	-4	5%	2	-26%	12%	-2%	-3%	3%
O=C1N(Cc2cccc(C(F)(F)F)c2)c2ccccc2S(=O)(=O)N1c1cccc(Cl)c1	.	-4%	.	.	.	.	.	.	.	.	.
CC(=O)Nc1ccc(S(=O)(=O)NCc2cn3ccsc3n2)cc1	2%	-6%	-1%	-5	-3%	-3	.	.	.	.	.
CCc1nnc(N/N=C/c2cc(C)c(C)cc2C)n1N	13µM*	-2%	-2%	10	-5%	-2	17%	-4%	-24%	-8%	-5%
COc1ccc(NC(=O)C2CCCN(S(=O)(=O)c3ccc(F)cc3)C2)cc1 (stereo not given)	.	-1%	.	.	.	.	.	.	.	.	.
CC(=O)Nc1cccc(C(=O)OC(C)C(=O)N2CCc3ccccc32)c1 (stereo not given)	.	2%	.	.	25%	.	.	.	.	.	.
Nc1nonc1C(=O)N/N=C/c1ccncc1	8%	2%	-23%	25	-11%	14	.	.	.	.	.
O=C(CCS(=O)(=O)c1cc2c3c(c1)CCN3C(=O)CC2)NCc1ccc(F)cc1	.	-3%	.	.	.	.	.	.	.	.	.
Cc1nnc(N/N=C/c2ccc(-c3ccccc3F)o2)n1N	16µM*	-6%	-4%	150*	-18%	25*	?	0%	16µM*	?	?
C=CCNc1oc(-c2ccc(-c3ccccc3)cc2)nc1C#N	.	4%	.	.	.	.	.	.	.	.	.
Cc1ccc(C)c(OCCn2cc(C(=O)c3ccco3)c3ccccc32)c1	.	5%	.	.	.	.	.	.	.	.	.
C=CCNC(=S)NNc1nc2sc3c(c2c(=O)[nH]1)CC(C)(C)OC3	1.3µM*	-16%	1%	-7	19%	1	?	0%	2%	6%	4%
O=C(Nc1ccccc1)c1ccc(S(=O)(=O)N2CCCC2)cc1	1%	0%	2%	-1	-2%	-2	.	.	.	.	.
O=C(CCc1ccccc1)NNC(=O)c1ccccn1	18µM*	-7%	1%	32	-12%	4	11µM*	?	3%	2%	-4%
Cc1ccc(C(=O)Nc2nnc(-c3ccncc3)o2)cc1	14µM*	2%	-10%	23	9%	9.8*	-5%	12%	13%	4%	-13%
CCOc1cc(C(=O)Nc2ccc(NC(=O)c3cc4ccccc4o3)c(OC)c2)cc(OCC)c1OCC	.	0%	.	.	.	.	.	.	.	.	.
Cc1ccc(C(=S)N2CCN(Cc3ccccc3)CC2)cc1	16µM*	?	0%	-4	-22%	3	?	9%	-6%	9%	-16%
CC(NC(=S)NNS(=O)(=O)c1cccc([N+](=O)[O-])c1)c1ccccc1 (stereo not given)	16µM*	-12%	0%	-5	8%	1	12%	12%	3%	15%	26%
O=C(CSCc1ccccc1Cl)N1CCN(c2ccc(Cl)cc2)CC1	.	-2%	.	.	.	.	.	.	.	.	.
CCCCc1nc2ccccc2[nH]1	-6%	-2%	-7%	-15	-5%	9	.	.	.	.	.
Cc1ccc(C(=O)NNC(=S)NC(=O)c2ccc(Cl)cc2Cl)cc1	?	-4%	0%	-1	-18%	6	-33%[38.3 µM]	?	10%	4%	11%
CCc1ccc(NC(=O)CSc2nnc3[nH]c(=O)cc(-c4ccccc4)n23)cc1	.	-5%	.	.	.	.	.	.	.	.	.
SMILES	Giardia FBPA inh-1	Tb PYK inh	LmPK inhibitor	Shiga inhibitor	RE007 growth inh	CHX counter	Giardia growth	Mammalian tox	Giardia FBPA inh-2	Rabbit FBPA inh	GAPDH coupling
CN1CC(=O)Nc2cc(C(=O)O)ccc21	.	4%	.	.	.	.	.	.	.	.	.
CCOC(=O)c1ccc(NC(=O)CN(Cc2ccc(C)cc2)S(=O)(=O)c2ccc(C)cc2)cc1	.	5%	.	.	.	.	.	.	.	.	.
N#Cc1cccc(N=c2ssnc2Cl)c1	20µM*	18µM*	-23%	-2	-24%	8	?	2%	-11%	?	13%
CSc1nc(Nc2ccc(C)cc2C)cc(-c2ccccc2)n1	.	-15%	.	.	.	.	.	.	.	.	.
COc1ccccc1NCC(O)COc1ccc(C(C)(C)C)cc1 (stereo not given)	18µM*	-2%	-2%	18	?	-2	?	9%	-12%	-1%	-12%
CC(=O)Nc1nc(C)nc(-c2ccccc2)c1C(C)=O	16µM*	-2%	0%	-14	16%	-3	23%	-7%	3%	9%	10%
N#Cc1c(N)sc(=S)c2c1CCN(Cc1ccccc1)C2	1.3µM*	.	1%	-11	.	-1	15%[38.3 µM]	-8%	32µM*	?	32µM*
O=[N+]([O-])c1ccc(C(c2sc3nc(-c4ccco4)nn3c2O)N2CCC3(CC2)OCCO3)cc1 (stereo not given)	.	-8%	.	.	.	.	.	.	.	.	.
Cc1ccccc1OCC(O)Cn1c2ccccc2c2ccccc21 (stereo not given)	-10%	-5%	0%	-3	?	-4	.	.	.	.	.
